The record followed here is PubChem BioAssay (Tox21).

Results filed as inconclusive are left out. Entries that show only a call come without a potency. Activity calls are given as the source filed them. The call rests on the fitted dose curve; in most records, active means well fitted cell-killing curve with a large enough effect in the repeat runs; inconclusive means weak or mixed curves; inactive means flat fitted curve, though single readings scatter.

The assay in a line: qHTS RealTime-Glo MT Cell Viability Assay in HepG2 cells - 16 hour (AID 1224885). Further: nearly all actives have a fitted effect of over 50% in size. To be noted: RealTime-Glo luminescence; series mostly up to 76.8 µM. From the text:
U.S. Tox21 Program National Center for Advancing Translational Sciences [NCATS] NIH Chemical Genomics Center [NCGC] U.S. Environmental Protection Agency [EPA] National Institutes of Environmental Health Sciences [NIEHS] National Toxicology Program [NTP] U.S. Food and Drug Administration [FDA] Tox21 Assay Overview: Measure of cell viability is critical in the cell-base assay. Analysis of cell viability is necessary for the characterization of cell responses to cytotoxic drugs and environmental stress. A RealTime-Glo MT Cell Viability Assay to monitor cell viability in real time of continues cell culture during 40 hours of compound treatment was used to screen Tox21 10K library compounds in HepG2 cells. The RealTime-Glo MT Cell Viability Assay is a nonlytic, homogeneous, bioluminescent method to measure cell viability in real time using a simple, plate-based method. The assay involves adding NanoLuc luciferase and a cell-permeant prosubstrate to cells in culture. Viable cells reduce the proprietary prosubstrate to generate a substrate for NanoLuc luciferase. This substrate diffuses from cells into the surrounding culture medium, where it is rapidly used by the NanoLuc Enzyme to produce a luminescent signal. The signal correlates with the number of viable cells, making the assay well suited for cytotoxicity studies.
Tox21 Assay Protocol Summary: The mixture of HepG2 cell suspension and reagents were dispensed at 600cells/6 ul/well in 1536-well tissue culture treated black solid bottom plates using a Multidrop dispenser. After the assay plates were incubated at a 37 C/5% CO2 incubator for 5 hours, 23 nL of compounds dissolved in DMSO, positive and negative controls was transferred to the assay plate by a pintool work station. The plates were incubated at 37 C for 40 hours. The luminescence intensity were measured at 0h, 8h, 16h, 24h, 32h and 40h time points using ViewLux plate reader during compound treatment.
(In general: Quantitative high-throughput screening tests each substance at several concentrations.)
Take `COc1ccc(N)c(OC)c1`: the Potency result is “inactive”.
The result for `CC(O)CNCC(C)O` (stereo not given) reads “inactive”.
The result for `CCN(CC)CCNC(=O)c1ccc(N)cc1` reads “inactive”.
On to `Cc1ccc(Cl)cc1`, for which the Potency result was “inactive”.
As to `O=Cc1ccc(CO)o1`, the Potency result was “inactive”.
The result for `CN1CCCC1=O` reads “inactive”.
For `NC1CCCCC1N` (stereo not given) the value was “inactive”; for `Cc1cc(C)cc(O)c1`, “inactive”.
Consider `COC(=O)OC`, for which the Potency entry is “inactive”.
On to `CC(=O)OC(C)(C)C1CC=C(C)CC1` (stereo not given), for which the Potency entry was “inactive”.
For `O=[N+]([O-])c1cc(C(F)(F)F)ccc1Cl` the value was “inactive”; for `O=c1n(CCCN2CCN(c3cccc(Cl)c3)CC2)nc2ccccn12`, “inactive”.
The result for `CCCCC(CC)COC(=O)c1ccc(C(=O)OCC(CC)CCCC)cc1` (stereo not given) reads “inactive”; that for `Cc1ccccc1C=O`, “inactive”.
The result for `CC(C)(CO)CO` reads “inactive”; that for `CC1(C)[C@@H](O[C@H]2O[C@H](C(=O)O)[C@@H](O)[C@H](O)[C@H]2O[C@@H]2O[C@H](C(=O)O)[C@@H](O)[C@H](O)[C@H]2O)CC[C@]2(C)[C@H]3C(=O)C=C4[C@@H]5C[C@@](C)(C(=O)O)CC[C@]5(C)CC[C@@]4(C)[C@]3(C)CC[C@@H]12`, “inactive”; that for `OCC(O)CS` (stereo not given), “inactive”.
On to `COc1ccc2cc3[n+](cc2c1OC)CCc1cc2c(cc1-3)OCO2`, for which the Potency result was “inactive”.
The result for `COCN(COC)c1nc(N(COC)COC)nc(N(COC)COC)n1` reads “inactive”.
The result for `CCCCCCCCCCCC(=O)N(C)CC(=O)O` reads “inactive”.
As to `CCn1cc(C(=O)O)c(=O)c2cc3c(cc21)OCO3`, the Potency result is “inactive”.
The result for `Cc1ccc(C(C)C)cc1` reads “inactive”.
For `Cc1nnc(NS(=O)(=O)c2ccc(N)cc2)s1` the value was “inactive”; for `O=C1O[C@H]([C@H](O)CO)C(O)=C1O`, “inactive”.
With `Nc1cccc(N)n1`, the Potency entry was “inactive”.
As to `OCCOCCOCCOCCOCCO`, the Potency result is “inactive”.
For `COc1ccccc1[N+](=O)[O-]` the value was “inactive”.
As to `C[n+]1ccn(CCO)c1`, the Potency entry was “inactive”.
On to `CCCOCC(C)O` (stereo not given), for which the Potency entry was “inactive”.
With `O=C(c1ccccc1)c1ccc(O)c(O)c1O`, the Potency entry is “inactive”.
For `CCCCCNCCCCC` the value was “inactive”.
For `c1cnc2c(c1)ccc1cccnc12` the value was “inactive”.
With `CC(C)(C)NC[C@H](O)COc1nsnc1N1CCOCC1`, the Potency entry is “inactive”.
For `O=C1OC(=O)c2c(Cl)c(Cl)c(Cl)c(Cl)c21` the value was “inactive”; for `CCc1cccc(O)c1`, “inactive”.
For `CC[N+](CC)(CC(=O)Nc1c(C)cccc1C)Cc1ccccc1` the value was “inactive”; for `CN1Cc2c(N)cccc2C(c2ccccc2)C1` (stereo not given), “inactive”.
Turning to `CCCN(CCC)C(=O)SCC`, the Potency result was “inactive”.
For `CC(CN1c2ccccc2Sc2ccccc21)N(C)C` (stereo not given) the value was “inactive”; for `CC/C(C)=N/O`, “inactive”.
